± gives the uncertainty stated by the source.
Test system: FLX1
Assay: cell viability z-score within plate (CellTiter-Glo), mean of 3 biological replicates; higher = higher viability relative to plate (less growth inhibition)
Conditions: 2 µM; time (hr): 120
Method: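 FLX1 fibrolamellar carcinoma cells (DNAJB1-PRKACA fusion), 600 cells/well in 384-well plates, treated with a Selleck kinase inhibitor library (L1200) at 2 uM for 5 days (120 hr); viability by CellTiter-Glo. A z-score was computed within each plate and averaged over three biological replicates.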

Question: With `COc1ccc(-c2cc3c(C)nc(N)nc3n([C@H]3CC[C@H](OCCO)CC3)c2=O)cn1` as the compound, how does the “cell viability z-score within plate” value read?
Answer: -0.872 ± 0.053

Question: For `COc1cc2ncnc(Nc3ccc(F)c(Cl)c3)c2cc1OCCCN1CCOCC1` [Gefitinib (ZD1839)], which “cell viability z-score within plate” value is on record?
Answer: -1.17 ± 1.2

Question: `CN1CC[C@H](c2c(O)cc(O)c3c(=O)cc(-c4ccccc4Cl)oc23)[C@H](O)C1` [Flavopiridol (Alvocidib)] was tested. Which “cell viability z-score within plate” value did it give?
Answer: 0.251 ± 0.25

Question: For `COc1cc2ncnc(Nc3cccc(Cl)c3)c2cc1OC` [AG-1478 (Tyrphostin AG-1478)], which “cell viability z-score within plate” value is on record?
Answer: -0.29 ± 0.52

Question: For `CO[C@H]1C[C@@H]2CC[C@@H](C)[C@@](O)(O2)C(=O)C(=O)N2CCCC[C@H]2C(=O)O[C@H]([C@H](C)C[C@@H]2CC[C@@H](OC(=O)C(C)(CO)CO)[C@H](OC)C2)CC(=O)[C@H](C)/C=C(\C)[C@@H](O)[C@@H](OC)C(=O)[C@H](C)C[C@H](C)/C=C/C=C/C=C/1C`, which “cell viability z-score within plate” value is on record?
Answer: -0.0698 ± 1.1

Reference: the supplement of paper PMC9925115
